Reference: ChEMBL document CHEMBL4513216, “Probing the Open Global Health Chemical Diversity Library for Multistage-Active Starting Points for Next-Generation Antimalarials” (ACS Infect Dis, 2020)
Hit rate of the full screen: of about 65,000 compounds, about 2,100 (3.2%) showed an effect of 50% or more. The median lay at about -52%. Many of the other results were omitted from the sample, so strong results are more common in it than they were.

tested on: Plasmodium falciparum; assay: Screen against P. falciparum Asexual Blood Stage (ABS), at 5uM; format: functional, Dd2; conditions: tested at 5 uM

Compound	INHIBITION [%]
CCOc1ccc(N(C)Cc2nnc(C3CC3)o2)cc1	61.5
COc1c(CNCC(O)c2ccccc2)c(C(C)C)nn1C (centres undefined)	0.811
CN1CCCN(c2nccc(-c3cncnc3C3CCCCC3)n2)CC1	61.6
COc1ccc([C@@H]2CN(Cc3cccnc3N)C[C@H]2NC(C)=O)cc1	-59.7
Cc1csc(N2CCCN(C3Cc4ccccc4C3)CC2)n1	-1.32
CSCC(CCO)NC(=O)c1cccc(F)c1Cl (centres undefined)	9.25
Cc1cc(CN2CCC(C3CCN(CC(C)C)CC3)C2)[nH]n1 (centres undefined)	-10.5
Cc1cccnc1C(Cc1ccsc1)NC(=O)Cn1cccnc1=O (centres undefined)	4.78
O=C(Nc1ccc2c(c1)C(=O)NC2=O)c1cccs1	-80.7
CCN(CCO)C[C@@H]1CN(C(=O)c2ccc(C)s2)C[C@@H]1CO	-69.5
CCCc1cc(N2CCC(NCC3(O)CCCCC3)CC2)nc(C)n1	8.94
CCn1nc(C)c2nc(C(C)C)nc(NCCc3ccc(O)cc3)c21	-3.69
COCc1cc(O)nc(C2CCCN(Cc3ccc(OC)cc3)C2)n1 (centres undefined)	-29.3
CCn1c(C2CCNCC2)nn(Cc2ccc(C(=O)NC)o2)c1=O	-72.6
Cc1cc2n(n1)CC(CNC1CCN(Cc3ccncc3)CC1)CN2 (centres undefined)	-0.937
O=C(CN1CCCC(Cn2cncn2)C1)NCCCc1ccccc1 (centres undefined)	-62.6
Fc1cccc(F)c1Cn1c(C2CCCNC2)cc2cccnc21 (centres undefined)	66.1
CN(C)CC(C)(C)Cn1cnc(-c2ccccc2)c1-c1cccc(O)c1	50.9
O=C(Cc1ccccc1Cl)NCCN1CCC(c2cccs2)CC1	63.6
CCOc1cc(C(=O)N2CCCC2)cc2occc12	-69.7
COc1ccc(F)c(CN2CCCC(O)(CNCc3ncc[nH]3)C2=O)c1 (centres undefined)	-93.5
CCNC(=O)[C@@H]1C[C@H](N)CN1c1cc(C(F)(F)F)nc(N2CCCC2)n1	54.7
COc1ncc(CN2C[C@@H]3C[C@@H](O)CN3C[C@@H]2Cc2ccccc2)cn1	-117
CC(C)NC(=O)NCC1(COc2cnccn2)C[C@@H](O)[C@@H](O)C1 (some centres undefined)	-54.9
COc1cc(N2CCC3(CC2)CN(CCO)c2ccccc23)ncn1	47.1
Cc1cc(CNC(=O)c2cnoc2C)c(C)o1	-78

Compound	INHIBITION [%]
O=C(CO)N1CCC(F)(F)C2(CCN(c3ccccc3)C2)C1 (centres undefined)	-30.5
O=C(Nc1ccccc1)c1n[nH]c(-n2cnnc2)n1	-64.6
COc1ccc(OCC2CCCN(Cc3ccncc3)C2)cc1 (centres undefined)	4.05
Cc1ccc2nc(C)cc(NCCNS(=O)(=O)c3cn(C)nc3C)c2c1	47.8
O=C1CCC2(CCCN(C(=O)c3cnccn3)CC2)N1 (centres undefined)	51.9
Clc1ccc(N2CCN(CCCN3CCCCC3)CC2)nc1	69.2
Cc1ccc(OC2(C(=O)N(C)Cc3ccoc3)CCNCC2)cc1	63.5
CS(=O)(=O)NCCCN1CCCC1c1cccc(Br)c1 (centres undefined)	65.4
Cc1cc(C(=O)N2CCO[C@H]3[C@H](Oc4ccccn4)CC[C@@H]32)c(C)[nH]1	51.5
CCOCC1CN(C(=O)C2=CCCC2)Cc2cnn(C)c21 (centres undefined)	-16.8
COC(=O)c1cccc(C(=O)N(CCC#N)CC(C)(C)C)c1	-61.6
Cc1ccsc1CN1CCc2c(nc(N3CCCCC3C)[nH]c2=O)C1 (centres undefined)	-14.7
CN1CCN(C[C@H]2CC[C@@H](Cc3ccc(CN4CCCC4)cc3)O2)CC1	36.4
CCc1nc(CC(=O)N2CCn3c(nnc3C(C)C)C2)cs1	-56.3
Cc1ccc(-c2nn(C)c(C(=O)O)c2Br)cc1	-38.6
CC(C)NS(=O)(=O)c1ccccc1CNCc1cccc(O)c1	26
COCC1Cn2nnc(-c3cnn(C)c3)c2CN1Cc1ccoc1 (centres undefined)	28.8
CNS(=O)(=O)c1cccc(C(C)NCc2cccc(OC)c2)c1 (centres undefined)	3.75
CNC(=O)c1ccc(CNc2ccncc2Cl)cc1	-24.6
CCCS(=O)(=O)N1C[C@H]2CC[C@@H](C1)N(Cc1cscn1)C2=O	-60
CCN1CCOC(CNCc2ccccc2OCc2cccnc2)C1 (centres undefined)	28.1
COc1ccc(F)cc1CN1CCCC(c2cc(C(N)=O)[nH]n2)C1 (centres undefined)	-14.1
c1cncc(COCc2nnc3n2CCN(Cc2ccsc2)C3)c1	-113
COc1ccccc1OC1CN(C(=O)C(c2ccc(F)cc2)N(C)C)C1 (centres undefined)	3.3
Cc1ccc(O)c(CNCC(C)c2nc3ccccc3o2)n1 (centres undefined)	63.2
CCc1ccccc1N1CC(c2nnc(N)s2)CC1=O (centres undefined)	-94.9

Compound	INHIBITION [%]
CCN(Cc1cnn(C)c1)C[C@H]1CC[C@@H](Cc2ccc(OC)nc2)O1	4.73
Cc1n[nH]c(C)c1C1COCCN1C(=O)Cc1ccccc1F (centres undefined)	-105
CN1CCC2(CCCN(S(=O)(=O)c3ccc(-c4cnco4)s3)C2)C1 (centres undefined)	52.1
Cc1cc(C)n(CC2CN(Cc3cnc(C)s3)CCO2)n1 (centres undefined)	53.2
Cc1nc(CNC(=O)Nc2cc(F)ccc2N2CCN(C)CC2)no1	-28.8
Cc1ccc(N2CC3(COCCN(Cc4ccccn4)C3)OCC2=O)s1 (centres undefined)	-89.9
O=C(CC1COCCN1S(=O)(=O)c1ccccc1)NCc1ccccn1 (centres undefined)	-170
Cc1ccc(-n2cccn2)cc1S(=O)(=O)N1C[C@H]2CC[C@@H](C1)N(C)C2	63.6
COc1cccc(-c2cc(CN)ccc2F)c1F	-77.3
CSc1ccc(-c2nc(CN3C[C@@H](C)NC[C@@H]3C)c(C)o2)cc1	-61.5
Cc1n[nH]c(C)c1C1COCCN1C(=O)c1cccc(F)c1F (centres undefined)	49.6
O=S(=O)(NC1CCC12CCN(CC1CCOCC1)CC2)c1ccccc1 (centres undefined)	-62.3
CCC1CCC(NCCN2CCOCC2)CC1 (centres undefined)	5.69
c1cc(CNCc2ccnc(N3CCOCC3)c2)c2c(c1)OCO2	-31.4
c1cncc(N2CCCn3nnc(CN4CCCCC4)c3C2)c1	-88.4
CC(=O)N1CCC(Oc2ccc(Cl)cc2C(=O)N2CCCO2)CC1	-31
Cc1nn(C)c(C)c1C1CCCN1Cc1nc2ccccc2n1C (centres undefined)	1.9
CN1CCC2(CC1)CC(NC(=O)c1csnn1)c1ccccc1O2 (centres undefined)	-8.75
Cc1cc(C(=O)N2CCCC(O)(CN3CCCC3)C2)ccc1Cl (centres undefined)	-21.4
CN1CCN(C(=O)CCn2nnc3ccccc32)CC(C(N)=O)C1 (centres undefined)	-71.9
COc1ccccc1C(=O)N1Cc2cc(C)ccc2OCC1CN(C)C (centres undefined)	60.8
CC(C)c1nnsc1CNC(=O)C1CCCN(C(=O)N(C)C)C1 (centres undefined)	-18.2
CC(C)n1nc(CN2CCCC2)c2c1CN(CC1CC1)CC2	55.7
O=C(NCc1ccccc1Cl)c1[nH]nc2c1CS(=O)(=O)CC2	-148
CS(=O)(=O)c1ccc(CN2C[C@@H]3CC[C@H]2CN(c2ncccn2)C3)cc1	-136
CC(C)(O)CCc1ccc(C(=O)N2Cc3cnn(CCO)c3C2)cc1	-86.5

Compound	INHIBITION [%]
COCc1cn(C2CCN(CCC(C)c3ccccc3)CC2)nn1 (centres undefined)	-46.3
C[C@@H]1CN(C2(C(=O)N3CCNCC3)Cc3ccccc3C2)C[C@H](C)O1	63.4
CC(=O)N1CCN(c2nc(C(F)(F)F)nc3sc(C)c(C)c23)CC1	-30.4
CCN1CCCC(CNC(=O)C2(c3cccc(Cl)c3)CC2)C1 (centres undefined)	69.7
CN1CCCN(c2nccc(-c3c[nH]c4ccc(Br)cc34)n2)CC1	43.1
Cc1cccc(CN2C[C@@H](CN3CCCN(C)CC3)[C@@H](CO)C2)n1	-29.5
CCN(CC1CN(Cc2cccc(C#N)c2)CCO1)c1cccnn1 (centres undefined)	-83.6
CN(C)CC1CSCCCN1C(=O)Nc1ccc(C(C)(C)C)cc1 (centres undefined)	-12.2
Cn1c(CN2CCOCC2)cc(=O)c(O)c1CN1CCCCC1	-211
CNC(=O)C1CCC2(CCN(c3nncs3)CC2)CO1 (centres undefined)	-79.1
CN(Cc1csc(-c2cnn(C)c2)n1)CC1CCN(CCO)CC1	-6.54
COc1ccc(Cl)cc1CCNC(=O)N(C)CC1CCOC1 (centres undefined)	-102
Cc1cccn2cc(CN3CCCC(O)C3)nc12 (centres undefined)	-34.8
CCc1nnc2n1CCN(CC(O)c1ccc3c(c1)OCCO3)C2 (centres undefined)	66.3
c1ccc2c(c1)ccn2CCCNC1CCOC2(CCOCC2)C1 (centres undefined)	61.8
Cc1c[nH]nc1C1CCCN1Cc1ccncc1 (centres undefined)	-8.01
COc1c(CNCc2ccnc(N3CCCCC3)c2)c(C)nn1C	-15.8
Cc1nnc(NCc2ccccc2Cl)c(C#N)c1C	6.46
CC(C)n1nc2c(cc1=O)CN(c1ncnc3ccccc13)CC2	-52.6
O=C(NCCn1cccn1)c1ccn(-c2cccc(F)c2)n1	-67.5
Cc1ccc(C(C)N(C)Cc2nc3c(cnn3C)c(=O)[nH]2)s1 (centres undefined)	50
NCCCNS(=O)(=O)Cc1ccc(Br)cc1	-29.3
CCN1CC(CN(C)Cc2nc(-c3cccc(C)c3)oc2C)CC1=O (centres undefined)	-142
Cc1cc(C)n(C2CN(CC(=O)N(C)Cc3cnn(C)c3)C2)n1	-98.1
CC1CCCCN1CCNC(=O)c1ccn(-c2ccc(F)cc2)n1 (centres undefined)	34.6
Cc1nc(COC(=O)c2cccc3c2OCCO3)no1	-17
